Laboratory results reported in PubChem BioAssay (Tox21).
“And” between values parts separate entries of the source, which are not always exact repeats. Equal entries are not always repeated. Results filed as inconclusive are left out. A structure can be active in one record and inactive in another. The source made the active and inactive calls. Unless noted, the call rests on the fitted dose curve; in most records, active means well fitted curve in the direction sought with a large enough effect in the repeat runs; inconclusive means weak or mixed curves; inactive means no such curve, though single readings can be large; an effect the other way counts as inactive or inconclusive.

Assays:
[1] = qHTS assay to identify small molecule agonists of the estrogen receptor alpha (ER-alpha) signaling pathway in the presence of an antagonist - cell viability counter screen (AID 1259386);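 further: series mostly up to about 92 µM; cells exposed to compounds for 22 h at 37 °C before the viability read; nearly all actives have a fitted effect of over 30% in size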
Outline: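 Cells are starved of estrogens for 5 days in charcoal-stripped serum, seeded for 24hr and co-treated with ICI-182,780 (10.0nM final) and test compounds. After 22hr at 37C, viability is read as CellTiter-Fluor fluorescence.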

[2] = molecular target: Progesterone receptor (Homo sapiens) (UniProt P06401); test: qHTS assay to identify small molecule agonists of the progesterone receptor (PR) signaling pathway (AID 1346784; calls by dose curve; further: nearly all actives have a fitted effect of over 30% in size; further: potency means the concentration at half of the fitted maximal effect)
Chain of Progesterone receptor (Homo sapiens) (P06401 whole entry, looked up): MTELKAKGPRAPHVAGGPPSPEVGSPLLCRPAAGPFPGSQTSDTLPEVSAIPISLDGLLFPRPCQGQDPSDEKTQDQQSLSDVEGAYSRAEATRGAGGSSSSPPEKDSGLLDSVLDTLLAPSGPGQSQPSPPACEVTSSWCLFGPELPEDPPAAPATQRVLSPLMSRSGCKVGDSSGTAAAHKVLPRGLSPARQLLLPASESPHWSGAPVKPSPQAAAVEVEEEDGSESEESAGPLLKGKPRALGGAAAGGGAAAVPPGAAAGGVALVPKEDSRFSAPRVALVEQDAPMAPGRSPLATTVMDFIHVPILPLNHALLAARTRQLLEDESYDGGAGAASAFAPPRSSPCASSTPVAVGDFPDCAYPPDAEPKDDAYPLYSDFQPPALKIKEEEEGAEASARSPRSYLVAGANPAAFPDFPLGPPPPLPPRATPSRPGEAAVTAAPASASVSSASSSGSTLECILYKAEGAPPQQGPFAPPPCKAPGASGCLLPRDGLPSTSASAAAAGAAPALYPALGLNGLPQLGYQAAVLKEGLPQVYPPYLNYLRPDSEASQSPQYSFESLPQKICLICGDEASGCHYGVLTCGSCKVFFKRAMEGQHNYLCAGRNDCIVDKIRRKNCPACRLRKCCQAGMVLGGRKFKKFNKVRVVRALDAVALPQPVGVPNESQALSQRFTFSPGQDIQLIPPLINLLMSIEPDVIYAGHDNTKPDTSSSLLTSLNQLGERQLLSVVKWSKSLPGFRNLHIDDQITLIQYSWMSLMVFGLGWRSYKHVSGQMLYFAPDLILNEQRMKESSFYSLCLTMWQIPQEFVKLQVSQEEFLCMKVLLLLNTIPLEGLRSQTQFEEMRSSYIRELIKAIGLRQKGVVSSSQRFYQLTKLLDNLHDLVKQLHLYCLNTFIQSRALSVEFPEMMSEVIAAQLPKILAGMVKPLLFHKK
Outline: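 PR-UAS-bla HEK 293T cells carrying a UAS-driven beta-lactamase reporter were seeded in medium with 2% charcoal-stripped FBS, preincubated 6 hr at 37C, then exposed to compounds in DMSO for 16 hr; agonism was read by LiveBLAzer B/G FRET fluorescence.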

[3] = molecular target: Progesterone receptor (Homo sapiens) (UniProt P06401); test: qHTS assay to identify small molecule antagonists of the progesterone receptor (PR) signaling pathway (AID 1346795; active means well fitted inhibition curve with a large enough effect in the signal ratio in the repeat runs, not every such curve was filed as active; the % refers to the signal ratio; further: potency means the concentration at half of the fitted maximal effect)
Outline: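 PR-UAS-bla HEK293T cells carrying a UAS-driven beta-lactamase reporter were plated in medium with 2% charcoal-stripped FBS and rested 6 hr at 37C. Compounds were added with 1 nM R5020 (final) for 16 hr, then FRET substrate loaded 2 hr at room temperature.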

[4] = qHTS assay to identify small molecule agonists of the progesterone receptor (PR) signaling pathway - cell viability counter screen (AID 1346799; calls by dose curve; further: nearly all actives have a fitted effect of over 45% in size)
Outline: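 PR-UAS-bla HEK293T cells, 3,000 per well in medium with 2% charcoal-stripped FBS, were preincubated 6 hr at 37C, then exposed to compounds for 16 hr; viability was read as CellTiter-Glo luminescence after 30 min at room temperature.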

[5] = qHTS assay to identify small molecule antagonists of the TGF-beta/Smad signaling pathway - cell viability counter screen (AID 1346824); further: nearly all actives have a fitted effect of over 50% in size
Outline: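 SBE-bla HEK 293T cells were plated overnight at 37 C, then given compounds in DMSO plus TGF-beta1 (added as 0.25 ng/mL solution) for 5 hr. After the bla read, CellTiter-Glo was added to the same wells and luminescence read after 30 min at room temperature.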

[6] = qHTS assay to identify small molecule agonists of the TGF-beta/Smad signaling pathway - cell viability counter screen (AID 1346829); further: top concentration of the series differs between compounds; nearly all actives have a fitted effect of over 45% in size
Outline: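 In parallel with the Smad reporter read, viability of HEK 293T cells stably carrying SBE-bla is quantified by ATP luminescence following 5 hr compound treatment.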

[7] = qHTS assay to identify small molecule agonists of the TGF-beta/Smad signaling pathway (AID 1346859; active means well fitted activation curve with a large enough effect in the signal ratio in the repeat runs, not every such curve was filed as active; the % refers to the signal ratio; further: series mostly up to about 77 µM)
Outline: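 HEK 293T cells stably carrying a beta-lactamase reporter driven by the Smad binding element were seeded overnight, exposed to DMSO-dissolved compounds for 5 hr at 37 C, 5% CO2, then loaded with FRET substrate for 2 hr at room temperature.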

[8] = molecular target: Thyrotropin-releasing hormone receptor (Homo sapiens) (UniProt P34981); test: qHTS assay to identify small molecule antagonists of the thyrotropin-releasing hormone receptor (TRHR) signaling pathway (AID 1346877; active means well fitted inhibition curve with a large enough effect in the repeat runs, not every such curve was filed as active; further: series mostly up to about 51 µM)
Chain of Thyrotropin-releasing hormone receptor (Homo sapiens) (P34981 whole entry, looked up): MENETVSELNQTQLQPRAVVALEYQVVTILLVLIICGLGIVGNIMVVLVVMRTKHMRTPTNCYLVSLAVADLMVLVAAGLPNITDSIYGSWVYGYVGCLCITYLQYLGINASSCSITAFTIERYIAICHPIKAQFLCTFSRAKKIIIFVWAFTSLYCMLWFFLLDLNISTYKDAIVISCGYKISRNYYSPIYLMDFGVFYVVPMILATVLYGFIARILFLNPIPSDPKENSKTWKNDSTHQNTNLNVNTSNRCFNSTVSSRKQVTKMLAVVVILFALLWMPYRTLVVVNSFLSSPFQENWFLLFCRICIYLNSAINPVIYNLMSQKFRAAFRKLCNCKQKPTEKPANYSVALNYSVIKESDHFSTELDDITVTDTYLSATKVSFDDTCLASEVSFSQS
Outline: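 Cells (TRHR-HEK293) are plated and kept 18 h at 37 °C/5% CO2. A calcium-sensitive dye is added for 2 h, compound follows for 5 min at room temperature, and TRH is then given at 1 nM final.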

[9] = molecular target: Thyrotropin-releasing hormone receptor (Homo sapiens) (UniProt P34981); test: qHTS assay to identify small molecule agonists of the thyrotropin-releasing hormone receptor (TRHR) signaling pathway (AID 1346891; calls by dose curve; further: series mostly up to about 58 µM)
Outline: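 TRHR-expressing HEK293 cells were plated 18 h at 37 °C/5% CO2, loaded with calcium dye 2 h at 37 °C, then given compound in DMSO; fluorescence was read kinetically for 3 min at 1 s intervals.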

[10] = Human pregnane X receptor (PXR) small molecule agonists, qHTS cell viability counter screen (AID 1346977); further: nearly all actives have a fitted effect of over 50% in size
Outline: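 PXR-Luc HepG2 cells in medium with 5% charcoal-stripped FBS were pre-incubated 5hr, then exposed to compounds for 24hr at 37C. Viability was read in the same wells by CellTiter-Fluor fluorescence, reagent added after 23hr with a 1hr incubation.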

[11] = Caspase-3/7 induction in HepG2 cells by small molecules, qHTS assay (AID 1346978); further: nearly all actives have a fitted effect of over 15% in size
Outline: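 Wild-type HepG2 cells (2,000/well) were settled 5 h at 37 C, 5% CO2, then exposed to compounds in DMSO for 17 h. Caspase-3/7 activity was read by luminescence 30 min after adding Caspase-Glo 3/7 reagent at room temperature.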

[12] = Caspase-3/7 induction in CHO-K1 cells by small molecules, qHTS cell viability counter screen (AID 1346979); further: nearly all actives have a fitted effect of over 35% in size; further: potency means the concentration at half of the fitted maximal effect
Outline: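 Wild-type CHO-K1 cells were seeded at 1,500 per well, rested 5hr at 37 C, then exposed to compounds in DMSO. After 16hr, CellTiter-Fluor reagent was added and fluorescence read 1hr later as the viability measure.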

[13] = Caspase-3/7 induction in CHO-K1 cells by small molecules, qHTS assay (AID 1346980); further: nearly all actives have a fitted effect of over 15% in size
Outline: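 Wild-type cells were seeded at 1,500 per well and settled 5 hr at 37 C, 5% CO2, then exposed to DMSO-dissolved compounds for 17 hr. Caspase-Glo 3/7 reagent was added, and luminescence was read after 30min at room temperature.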

[14] = molecular target: Nuclear receptor subfamily 1 group I member 2 (Homo sapiens) (UniProt O75469); test: Human pregnane X receptor (PXR) small molecule agonists, qHTS assay (AID 1346982); further: nearly all actives have a fitted effect of over 35% in size; further: potency means the concentration at half of the fitted maximal effect
Chain of Nuclear receptor subfamily 1 group I member 2 (Homo sapiens) (O75469 whole entry, looked up): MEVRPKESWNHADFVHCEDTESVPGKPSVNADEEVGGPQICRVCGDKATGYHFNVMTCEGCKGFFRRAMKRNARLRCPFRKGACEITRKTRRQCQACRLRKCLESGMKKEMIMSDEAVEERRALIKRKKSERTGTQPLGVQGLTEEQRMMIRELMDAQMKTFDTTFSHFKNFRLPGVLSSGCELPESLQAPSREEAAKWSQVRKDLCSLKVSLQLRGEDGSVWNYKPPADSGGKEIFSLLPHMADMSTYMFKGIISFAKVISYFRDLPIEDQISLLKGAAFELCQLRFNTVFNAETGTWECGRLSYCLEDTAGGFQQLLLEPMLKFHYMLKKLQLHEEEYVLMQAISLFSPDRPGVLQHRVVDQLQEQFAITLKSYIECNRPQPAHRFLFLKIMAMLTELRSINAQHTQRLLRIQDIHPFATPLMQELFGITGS
Outline: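 Agonist mode qHTS: PXR-Luc HepG2 cells plated 5 hr before DMSO-dissolved compounds were pinned in, cultured 24 hr at 37 C, 5% CO2; ONE-Glo luminescence readout.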

[15] = qHTS assay to identify small molecule antagonists of the progesterone receptor (PR) signaling pathway - cell viability counter screen (AID 1346798); further: nearly all actives have a fitted effect of over 50% in size; further: potency means the concentration at half of the fitted maximal effect
Outline: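 PR-UAS-bla HEK293T cells in medium with 2% charcoal-stripped FBS were treated with compounds plus R5020 for 16 hr at 37C. Cell viability was then read by CellTiter-Glo luminescence after 30 min at room temperature in the same wells.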

[16] = molecular target: Nuclear receptor subfamily 1 group I member 2 (Rattus norvegicus) (UniProt Q9R1A7); test: Rat pregnane X receptor (rPXR) activation by small molecules, qHTS assay (AID 1346983); details: rPXR luciferase reporter cells, One-Glo luminescence, 24 h; max activation: stronger effect = higher value; further: nearly all actives have a fitted effect of over 20% in size; further: potency means the concentration at half of the fitted maximal effect
Chain of Nuclear receptor subfamily 1 group I member 2 (Rattus norvegicus) (Q9R1A7 whole entry, looked up): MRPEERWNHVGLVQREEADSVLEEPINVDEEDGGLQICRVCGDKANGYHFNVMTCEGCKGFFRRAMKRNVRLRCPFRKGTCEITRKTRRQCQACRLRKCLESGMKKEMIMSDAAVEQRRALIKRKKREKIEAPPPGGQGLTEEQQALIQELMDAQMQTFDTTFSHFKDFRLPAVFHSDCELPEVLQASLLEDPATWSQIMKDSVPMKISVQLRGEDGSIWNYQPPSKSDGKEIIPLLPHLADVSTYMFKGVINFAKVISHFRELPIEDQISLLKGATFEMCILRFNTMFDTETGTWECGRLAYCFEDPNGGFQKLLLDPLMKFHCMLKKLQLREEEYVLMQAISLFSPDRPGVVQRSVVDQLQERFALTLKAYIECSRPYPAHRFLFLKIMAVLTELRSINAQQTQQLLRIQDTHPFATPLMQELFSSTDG
Outline: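 Cell-based rPXR luciferase reporter assay, 2,000 cells per well, rested 5hr at 37 C before compound addition in DMSO, then 24 hr at 37 C. One-Glo reagent was added and luminescence read after 30 min at room temperature.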

[17] = Caspase-3/7 induction in HepG2 cells by small molecules, qHTS cell viability counter screen (AID 1346981); further: series mostly up to about 92 µM; nearly all actives have a fitted effect of over 30% in size
Outline: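 Steps: seed 2,000 HepG2 cells per well; incubate 5 hr at 37 C; pin-add compounds in DMSO; incubate 16 hr; add CellTiter-Fluor; after 1 hr at 37 C and 5% CO2, read fluorescence.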

[18] = molecular target: Nuclear receptor subfamily 1 group I member 2 (Homo sapiens) (UniProt O75469); test: Human pregnane X receptor (PXR) activation by small molecules, qHTS assay (AID 1346985); further: nearly all actives have a fitted effect of over 40% in size; further: potency means the concentration at half of the fitted maximal effect
Outline: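 DPX-2 cells (HepG2 co-transfected with a PXR response element and a CYP3A4-promoter luciferase construct) were seeded at 2,000 per well, rested 5 hr at 37C, then exposed to DMSO-dissolved compounds for 24 hr. Activation was read as luciferase luminescence.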

[19] = molecular target: Cytochrome P450 2D6 (Homo sapiens) (UniProt P10635); test: Cytochrome P450 Family 2 Subfamily D Member 6 (CYP2D6) small molecule antagonists: luciferase reporter qHTS assay (AID 1671196); further: nearly all actives have a fitted effect of over 50% in size; further: potency means the concentration at half of the fitted maximal effect
Chain of Cytochrome P450 2D6 (Homo sapiens) (P10635 whole entry, looked up): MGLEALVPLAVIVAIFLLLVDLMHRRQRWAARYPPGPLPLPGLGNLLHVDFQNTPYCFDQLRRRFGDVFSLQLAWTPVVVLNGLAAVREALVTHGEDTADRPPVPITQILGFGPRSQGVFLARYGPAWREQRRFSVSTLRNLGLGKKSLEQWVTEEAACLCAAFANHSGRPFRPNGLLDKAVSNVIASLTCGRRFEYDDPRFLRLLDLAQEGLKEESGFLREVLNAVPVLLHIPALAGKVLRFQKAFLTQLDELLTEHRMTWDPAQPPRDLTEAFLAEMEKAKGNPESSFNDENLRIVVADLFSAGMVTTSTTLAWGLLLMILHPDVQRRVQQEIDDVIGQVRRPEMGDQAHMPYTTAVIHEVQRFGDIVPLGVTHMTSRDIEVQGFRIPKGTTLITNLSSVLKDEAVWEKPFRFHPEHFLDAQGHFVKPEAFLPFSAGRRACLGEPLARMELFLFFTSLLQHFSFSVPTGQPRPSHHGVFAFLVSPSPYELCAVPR
Outline: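 P450-Glo format: CYP2D6 converts a proluciferin substrate to luciferin in an NADPH-driven reaction lasting 1 h at room temperature. Light output, proportional to CYP2D6 activity, reflects interference by test chemicals.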

[20] = molecular target: Nuclear receptor subfamily 1 group I member 2 (Homo sapiens) (UniProt O75469); test: CYP3A4 induction through human pregnane X receptor (PXR) by small molecules, qHTS assay (AID 1346984); further: nearly all actives have a fitted effect of over 40% in size
Outline: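 Steps: seed DPX-2 cells, 5 hr at 37C; pin-transfer compounds; 24 hr at 37C; add Luciferin-IPA (3uM final), 3 hr at 37C; add One-Glo, 30 min RT; read luminescence.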
On the % scale 0 is the no-effect control and ±100 the full control effect.

CCC/C=C/C=O
inactive: Potency [1] | Potency [2] | Potency [3] | Potency [4] | Potency [5] | Potency [6] | outcome [7] | Potency [8] | Potency [9] | Potency [10] | Potency [11] | Potency [12] | Potency [13] | Potency [14]

CC/C(=C(/CC)c1ccc(O)cc1)c1ccc(O)cc1
active: Potency [3] 12.2 µM | Potency [15] 60.6 µM | Potency [12] 60.6 µM and 61.1 µM and 26.6 µM
inactive: Potency [1] | Potency [2] | Potency [5] | Potency [6] | outcome [7] | Potency [8] | Potency [9] | Potency [10] | Potency [11] | Potency [13] | max activation [16] 5.39%

CC1(C)O[C@@H]2C[C@H]3[C@@H]4C[C@H](F)C5=CC(=O)C=C[C@]5(C)[C@@]4(F)[C@@H](O)C[C@]3(C)[C@]2(C(=O)CO)O1
active: Potency [14] 24.3 µM and 8.41 µM | Potency [16] 11.2 µM | Potency [18] 15.8 µM
inactive: Potency [1] | Potency [3] | Potency [15] | Potency [5] | Potency [6] | outcome [7] | Potency [8] | Potency [9] | Potency [10] | Potency [11] | Potency [12] | Potency [13] | Potency [17] | Potency [19]

CC/C=C\C/C=C\C/C=C\CCCCCCCC(=O)O
active: Potency [19] 19.8 µM
inactive: Potency [1] | Potency [15] | Potency [5] | Potency [6] | outcome [7] | Potency [8] | Potency [9] | Potency [10] | Potency [11] | Potency [13] | Potency [17] | max activation [16] -1.32% | Potency [20] | Potency [18]
inactive and 61.1 µM (active): Potency [12] | Potency [14]

CC(=O)O[C@]1(C(C)=O)CC[C@H]2[C@@H]3C=C(C)C4=CC(=O)CC[C@]4(C)[C@H]3CC[C@@]21C
active: Potency [2] 0.0039 µM | Potency [12] 68.6 µM | Potency [14] 27.3 µM
inactive: Potency [1] | Potency [3] | Potency [5] | Potency [6] | Potency [10] | Potency [11] | Potency [13] | Potency [20] | Potency [18]

O=C(O)c1cc(=O)[nH]c(=O)[nH]1
active: Potency [19] 6.34 µM
inactive: Potency [1] | Potency [2] | Potency [3] | Potency [5] | Potency [6] | outcome [7] | Potency [10] | Potency [11] | Potency [12] | Potency [13] | Potency [17] | Potency [14] | max activation [16] -3.14% | Potency [20] | Potency [18]

Oc1c(Cl)ccc(Cl)c1Cl
inactive: Potency [1] | Potency [3] | Potency [15] | Potency [4] | Potency [5] | Potency [6] | outcome [7] | Potency [8] | Potency [9] | Potency [10] | Potency [11] | Potency [12] | Potency [13] | Potency [17] | Potency [14]

c1ccc2ncccc2c1
inactive: Potency [1] | Potency [2] | Potency [3] | Potency [15] | Potency [5] | Potency [6] | outcome [7] | Potency [8] | Potency [9] | Potency [10] | Potency [11] | Potency [12] | Potency [13] | Potency [17] | Potency [14] | Potency [19]
